Reference: PubChem BioAssay (EPA / NIEHS)
The source made the active and inactive calls. Rule for the calls: active = hit-call score of the fitted dose curve at least 0.9, where 1 is the maximum; inactive = score below 0.9.

Tests used:
[1] = ATG_E_Box_CIS: Attagene CIS-FACTORIAL HepG2 Assay for human Enhancer Box (E-box) (AID 2282936); settings: HepG2 E-box cis-reporter transcription, actives raise or lower the signal
How it was run: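 Cells: HepG2 (human liver), transient MRTU transfection. Exposure 24 h. RNA → oligo(dT) RT → PCR → 6-FAM label → HpaI → CE. Activity fitted both directions relative to DMSO.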

[2] = ATG_M_61_CIS: Attagene CIS-FACTORIAL HepG2 Assay for M61 Transcription Factor (Internal Marker) (AID 2282937); settings: HepG2 Attagene CIS-FACTORIAL M61 internal marker reporter; actives raise or lower the signal
How it was run: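 Multiplexed reporter mRNA assay, HepG2 human hepatoma cells, 24 h treatment. Signal: FAM-labelled, HpaI-digested RT-PCR fragments by CE. Fit: bidirectional, baseline DMSO.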

[3] = ATG_EGR_CIS: Attagene CIS-FACTORIAL HepG2 Assay for human Early Growth Response 1 (EGR1) (AID 2282938); settings: HepG2 Attagene CIS-FACTORIAL EGR reporter mRNA; actives raise or lower the signal
How it was run: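 Multiplexed cis-reporter system in human hepatoma HepG2 cells, transiently transfected. Cells are dosed for 24 h; reporter transcripts are amplified, fluorescently tagged and sized by capillary electrophoresis, with DMSO as negative control.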

[4] = ATG_M_19_CIS: Attagene CIS-FACTORIAL HepG2 Assay for M19 Transcription Factor (Internal Marker) (AID 2282939); settings: HepG2 Attagene CIS-FACTORIAL M19 internal marker reporter; actives raise or lower the signal
How it was run: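 Transfect HepG2 with MRTU reporter library → dose chemical, 24 h → isolate total RNA, reverse-transcribe with oligo(dT) → PCR, 6-FAM label, HpaI cut (2 h, 37 C) → capillary electrophoresis. Bidirectional fit vs DMSO.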

[5] = ATG_ERE_CIS: Attagene CIS-FACTORIAL HepG2 Assay for Estrogen Response Element (ERE) (AID 2282940); settings: HepG2 ERE cis-reporter, Attagene RNA transcript; actives raise or lower the signal
How it was run: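 Transient MRTU transfection of human HepG2; cis-element promoters; 24 h dosing; total RNA → RT (oligo dT) → PCR → 6-FAM primer extension → HpaI digest → CE fluorescence. Bidirectional fit, DMSO baseline.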

[6] = ATG_Ets_CIS: Attagene CIS-FACTORIAL HepG2 Assay for human Erythroblast Transformation Specific (ETS) (AID 2282941); settings: HepG2 ETS cis-reporter transcription, actives raise or lower the signal
How it was run: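 Human HepG2 hepatoma cells were transiently transfected with promoter-driven reporter constructs and treated for 24 hours. Reporter transcripts were quantified by RT-PCR with fluorescent primer extension; bidirectional curve fitting used DMSO as reference.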

[7] = target: Hepatocyte nuclear factor 3-beta (Homo sapiens) (UniProt Q9Y261); assay: ATG_FoxA2_CIS: Attagene CIS-FACTORIAL HepG2 Assay for human Forkhead box A2 (FOXA2) (AID 2282942); settings: HepG2 cis-reporter transcription factor activity, 24 h; actives raise or lower the signal
How it was run: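 Multiplexed cis-element reporter assay in transiently transfected HepG2. Twenty-four hours post-dosing, RNA was reverse-transcribed, amplified, FAM-labelled, HpaI-digested and separated by CE. Activity gain or loss relative to DMSO.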

[8] = ATG_GATA_CIS: Attagene CIS-FACTORIAL HepG2 Assay for human GATA Binding Protein (AID 2282944); settings: HepG2 GATA cis-element reporter, Attagene multiplex mRNA; actives raise or lower the signal
How it was run: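 Transient MRTU transfection, HepG2, 24 h compound exposure. Total RNA → oligo(dT) RT → PCR → 6-FAM primer extension → HpaI cut → CE. Bidirectional fit vs DMSO.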

[9] = ATG_GLI_CIS: Attagene CIS-FACTORIAL HepG2 Assay for human Zinc Finger Protein GLI1 (AID 2282945); settings: HepG2, Attagene cis-factorial reporter mRNA, GLI element; actives raise or lower the signal
How it was run: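 Bidirectional curve fits relative to DMSO, using reporter mRNA levels from RT-PCR plus capillary electrophoresis. Cells were HepG2 transiently carrying cis-regulated reporter constructs, harvested 24 h after dosing.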

[10] = ATG_FoxO_CIS: Attagene CIS-FACTORIAL HepG2 Assay for human Forkhead box O (FoxO) (AID 2282943); settings: HepG2 Attagene cis-reporter, FoxO element, mRNA; actives raise or lower the signal
How it was run: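 HepG2, transient MRTU transfection (cis element, endogenous TFs). Dose 24 h. TriZol RNA → oligo(dT) RT → PCR → 6-FAM primer extension → HpaI cut → CE. Gain/loss vs DMSO.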

Sequence of Hepatocyte nuclear factor 3-beta (Homo sapiens) (Q9Y261 whole entry, looked up): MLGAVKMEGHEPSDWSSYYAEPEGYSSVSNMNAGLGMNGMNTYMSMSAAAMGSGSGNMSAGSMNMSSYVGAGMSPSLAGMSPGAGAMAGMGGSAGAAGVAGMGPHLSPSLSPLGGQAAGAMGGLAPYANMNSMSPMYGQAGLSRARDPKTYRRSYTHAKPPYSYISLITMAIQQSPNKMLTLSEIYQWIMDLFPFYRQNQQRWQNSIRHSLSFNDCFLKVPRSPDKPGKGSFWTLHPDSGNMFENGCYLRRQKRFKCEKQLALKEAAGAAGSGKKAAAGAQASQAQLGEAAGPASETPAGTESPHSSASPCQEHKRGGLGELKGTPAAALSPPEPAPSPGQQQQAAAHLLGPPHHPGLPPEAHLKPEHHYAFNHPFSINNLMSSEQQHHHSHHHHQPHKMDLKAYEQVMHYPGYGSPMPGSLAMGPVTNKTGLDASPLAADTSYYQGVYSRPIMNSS

## CC(C)c1ccc(CO)cc1
[1]
  outcome: inactive
[2]
  outcome: inactive
[3]
  outcome: inactive
[4]
  outcome: inactive
[5]
  outcome: inactive
[6]
  outcome: inactive
[7]
  outcome: inactive
[8]
  outcome: inactive
[9]
  outcome: inactive

## CCC(=O)C(CC(C)N(C)C)(c1ccccc1)c1ccccc1 (stereo unspecified)
[1]
  AC50: 48.8 µM (active)
[2]
  outcome: inactive
[3]
  outcome: inactive
[4]
  outcome: inactive
[5]
  outcome: inactive
[6]
  outcome: inactive
[7]
  outcome: inactive
[10]
  outcome: inactive
[8]
  outcome: inactive
[9]
  outcome: inactive

## Cl/C=C/Cl
[1]
  outcome: inactive
[2]
  outcome: inactive
[3]
  outcome: inactive
[4]
  outcome: inactive
[5]
  outcome: inactive
[6]
  outcome: inactive
[7]
  outcome: inactive
[10]
  outcome: inactive
[8]
  outcome: inactive
[9]
  outcome: inactive

## CC12CC1(C)C(=O)N(c1cc(Cl)cc(Cl)c1)C2=O (stereo unspecified)
[1]
  outcome: inactive
[2]
  outcome: inactive
[3]
  outcome: inactive
[4]
  outcome: inactive
[6]
  outcome: inactive
[7]
  outcome: inactive
[10]
  outcome: inactive
[8]
  outcome: inactive
[9]
  outcome: inactive

## ClCc1cccnc1
[1]
  outcome: inactive
[2]
  outcome: inactive
[3]
  AC50: 58.6 µM (active)
[4]
  outcome: inactive
[5]
  outcome: inactive
[6]
  AC50: 81.3 µM (active)
[7]
  outcome: inactive
[10]
  outcome: inactive
[8]
  outcome: inactive
[9]
  outcome: inactive

## C[C@@H](Oc1ccc(Cl)cc1Cl)C(=O)O
[1]
  outcome: inactive
[2]
  outcome: inactive
[3]
  outcome: inactive
[4]
  outcome: inactive
[5]
  outcome: inactive
[6]
  outcome: inactive
[7]
  outcome: inactive
[10]
  outcome: inactive
[8]
  outcome: inactive
[9]
  outcome: inactive

## OCc1ccco1
[1]
  outcome: inactive
[2]
  outcome: inactive
[3]
  outcome: inactive
[4]
  outcome: inactive
[6]
  outcome: inactive
[7]
  outcome: inactive
[10]
  outcome: inactive
[8]
  outcome: inactive
[9]
  outcome: inactive

## CN(C)N=O
[1]
  outcome: inactive
[2]
  outcome: inactive
[3]
  outcome: inactive
[4]
  outcome: inactive
[6]
  outcome: inactive
[7]
  outcome: inactive
[10]
  outcome: inactive
[8]
  outcome: inactive
[9]
  outcome: inactive

## CC(C)c1cccc(C(C)C)c1O
[1]
  outcome: inactive
[2]
  outcome: inactive
[3]
  outcome: inactive
[4]
  outcome: inactive
[6]
  outcome: inactive
[7]
  outcome: inactive
[10]
  outcome: inactive
[8]
  outcome: inactive
[9]
  outcome: inactive

## Fc1ccc(C2(Cn3cncn3)OC2c2ccccc2Cl)cc1 (stereo unspecified)
[1]
  outcome: inactive
[2]
  outcome: inactive
[3]
  outcome: inactive
[4]
  outcome: inactive
[6]
  outcome: inactive
[7]
  outcome: inactive
[10]
  outcome: inactive
[8]
  outcome: inactive
[9]
  outcome: inactive

## CC(C#N)CCC#N (stereo unspecified)
[1]
  outcome: inactive
[2]
  outcome: inactive
[3]
  outcome: inactive
[4]
  outcome: inactive
[5]
  outcome: inactive
[6]
  outcome: inactive
[7]
  outcome: inactive
[10]
  outcome: inactive
[8]
  outcome: inactive
[9]
  outcome: inactive

## Clc1ccc(COC(Cn2ccnc2)c2ccc(Cl)cc2Cl)cc1 (stereo unspecified)
[1]
  outcome: inactive
[2]
  outcome: inactive
[3]
  outcome: inactive
[4]
  outcome: inactive
[5]
  outcome: inactive
[6]
  outcome: inactive
[7]
  outcome: inactive
[8]
  outcome: inactive
[9]
  outcome: inactive

## NC(=O)O
[1]
  outcome: inactive
[2]
  outcome: inactive
[3]
  outcome: inactive
[4]
  outcome: inactive
[5]
  outcome: inactive
[6]
  outcome: inactive
[7]
  outcome: inactive
[8]
  outcome: inactive
[9]
  outcome: inactive

## O=C(NCO)NCO
[1]
  outcome: inactive
[2]
  outcome: inactive
[3]
  outcome: inactive
[4]
  outcome: inactive
[5]
  AC50: 54.5 µM (active)
[6]
  outcome: inactive
[7]
  outcome: inactive
[8]
  outcome: inactive
[9]
  outcome: inactive

## CCOC(=O)CP(=O)(OCC)OCC
[1]
  outcome: inactive
[2]
  outcome: inactive
[3]
  outcome: inactive
[4]
  outcome: inactive
[6]
  outcome: inactive
[7]
  outcome: inactive
[10]
  outcome: inactive
[8]
  outcome: inactive
[9]
  outcome: inactive

## N#CN=C(N)N
[1]
  outcome: inactive
[2]
  outcome: inactive
[3]
  outcome: inactive
[4]
  outcome: inactive
[5]
  outcome: inactive
[6]
  outcome: inactive
[7]
  outcome: inactive
[10]
  outcome: inactive
[8]
  outcome: inactive
[9]
  outcome: inactive

## O=C(Cc1ccccc1)c1ccccc1
[1]
  outcome: inactive
[2]
  outcome: inactive
[3]
  outcome: inactive
[4]
  outcome: inactive
[5]
  AC50: 24.9 µM (active)
[6]
  outcome: inactive
[7]
  outcome: inactive
[8]
  outcome: inactive
[9]
  outcome: inactive

## CCC(C)(C)c1ccc(O)c(C(C)(C)CC)c1
[1]
  outcome: inactive
[2]
  outcome: inactive
[3]
  outcome: inactive
[4]
  outcome: inactive
[5]
  outcome: inactive
[6]
  outcome: inactive
[7]
  outcome: inactive
[10]
  outcome: inactive
[8]
  outcome: inactive
[9]
  outcome: inactive

## Nc1ncc([N+](=O)[O-])s1
[1]
  outcome: inactive
[2]
  outcome: inactive
[3]
  outcome: inactive
[4]
  outcome: inactive
[5]
  outcome: inactive
[6]
  outcome: inactive
[7]
  outcome: inactive
[8]
  outcome: inactive
[9]
  outcome: inactive

## CC1CN1P(=O)(N1CC1C)N1CC1C (stereo unspecified)
[1]
  outcome: inactive
[2]
  outcome: inactive
[3]
  outcome: inactive
[4]
  outcome: inactive
[5]
  outcome: inactive
[6]
  outcome: inactive
[7]
  outcome: inactive
[8]
  outcome: inactive
[9]
  outcome: inactive

## CCCCCCCCc1ccc(O)cc1
[1]
  outcome: inactive
[2]
  outcome: inactive
[3]
  outcome: inactive
[4]
  outcome: inactive
[6]
  outcome: inactive
[7]
  outcome: inactive
[10]
  outcome: inactive
[8]
  outcome: inactive
[9]
  outcome: inactive

## CCCCCCCCC(=O)NCc1ccc(O)c(OC)c1
[1]
  outcome: inactive
[2]
  outcome: inactive
[3]
  outcome: inactive
[4]
  outcome: inactive
[5]
  outcome: inactive
[6]
  outcome: inactive
[7]
  outcome: inactive
[10]
  outcome: inactive
[8]
  outcome: inactive
[9]
  outcome: inactive

## C=C(C)C#N
[1]
  outcome: inactive
[2]
  outcome: inactive
[3]
  outcome: inactive
[4]
  outcome: inactive
[5]
  outcome: inactive
[6]
  outcome: inactive
[7]
  outcome: inactive
[10]
  outcome: inactive
[8]
  outcome: inactive
[9]
  outcome: inactive

## ClC1=C(Cl)[C@]2(Cl)[C@H]3[C@H]([C@H]4C=C[C@H]3C4)[C@@]1(Cl)C2(Cl)Cl
[1]
  outcome: inactive
[2]
  outcome: inactive
[3]
  outcome: inactive
[4]
  outcome: inactive
[5]
  AC50: 9.92 µM (active)
[6]
  outcome: inactive
[7]
  outcome: inactive
[10]
  outcome: inactive
[8]
  outcome: inactive
[9]
  outcome: inactive
